Gal4-VP16 FLuc – counter-screen for ROR gamma inhibitors: Gal4-VP16 reporter | Potency, µM (top dose mostly 53.6 µM), actives largely listed as inhibitors | 310,000 compounds, 3.5% hits | Drosophila S2 Gal4-VP16 UAS-luciferase, luminescence, 20 h;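 further: Gal4-VP16 expression switched on by copper sulfate through the metallothionein promoter; nearly all actives have a fitted effect of over 50% in size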
HepG2 tox – counter-screen for TGF-b inhibitors: cytotoxicity in HepG2 cells; 410,000 compounds, 0.76% hits; HepG2 CAGA-GFP viability, ATP luminescence, 18 h; Potency, µM (doses to about 46.1 µM), hits mostly cytotoxic
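HepG2 CAGA-GFP cells (1000/well, DMEM with 1% FBS) received compound, then TGF-beta at 500 pg/mL final, and were incubated 18 hours at 37 degrees C. Viability was read by CellTiter-Glo luminescence. Media-only wells were set as complete cell-killing and DMSO as no toxicity.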
RORgamma inh – blocks mouse ROR gamma transcriptional activity | P51450 | Drosophila S2 Gal4-RORgamma UAS-luciferase reporter, 20 h | Potency, µM (highest dose often 53.6 µM), usual class: inhibitors | 310,000 compounds, 5.4% hits | AID 2551; further: nearly all actives have a fitted effect of over 60% in size
Target sequence (P51450 whole entry, looked up, the tested form may be a part): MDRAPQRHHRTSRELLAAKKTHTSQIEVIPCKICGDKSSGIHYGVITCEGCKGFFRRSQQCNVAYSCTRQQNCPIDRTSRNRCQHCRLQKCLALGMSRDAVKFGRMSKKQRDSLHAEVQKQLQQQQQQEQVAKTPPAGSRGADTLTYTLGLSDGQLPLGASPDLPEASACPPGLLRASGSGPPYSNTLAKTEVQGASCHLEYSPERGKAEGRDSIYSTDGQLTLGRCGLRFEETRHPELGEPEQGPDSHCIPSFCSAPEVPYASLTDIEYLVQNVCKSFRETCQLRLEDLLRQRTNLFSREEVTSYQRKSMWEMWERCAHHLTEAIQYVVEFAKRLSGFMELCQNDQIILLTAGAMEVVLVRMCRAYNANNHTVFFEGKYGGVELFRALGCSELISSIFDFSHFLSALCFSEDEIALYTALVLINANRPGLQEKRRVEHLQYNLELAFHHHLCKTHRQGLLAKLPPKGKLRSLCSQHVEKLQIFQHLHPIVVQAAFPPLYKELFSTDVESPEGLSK
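Read-out: Photinus luciferase luminescence; inhibitors lower reporter signal. Insect Schneider cells with Gal4-ROR gamma fusion under metallothionein promoter, UAS reporter; 700 uM final copper sulfate induction, 20 hr, ambient temperature.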
ATXN viability – cell viability loss in ATXN counter-screen | 400,000 compounds, 0.49% hits | AID 651635 | S2 cells (HEK-293 line with an ATXN2-luciferase reporter) viability, CellTiter-Fluor protease fluorescence, 24 h | Potency, µM (series often up to 56.7 µM), actives largely listed as cytotoxic; further: nearly all actives have a fitted effect of over 40% in size
ATXN2 expr inh – reduces ATXN2 reporter expression in HEK-293 cells; HEK-293 ATXN2-luciferase reporter, luminescence, 24 h; Potency, µM (series often up to 57 µM), hits mostly inhibitors; 360,000 compounds, 0.72% hits; further: nearly all actives have a fitted effect of over 55% in size
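qHTS (up to 57 uM final) was run with 24 h compound exposure of reporter cells at 37 °C. Each well was multiplexed: SteadyGlo luminescence measured ATXN2-luciferase expression after a fluorogenic Gly-Phe-AFC viability readout (25 uM final).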
TGFb SMAD3 inh – TGF-b pathway inhibition; HepG2 CAGA-GFP TGF-b/SMAD3 reporter, GFP fluorescence, 18 h; TGF-beta stimulated, 500 pg/mL final; 410,000 compounds, 1.2% hits; Potency, µM (top dose mostly 46.1 µM), hits mostly inhibitors; further: nearly all actives have a fitted effect of over 65% in size
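HEPG2 CAGA-GFP cells (1000/well, DMEM with 1% FBS) were pre-incubated 2 h at 37 degrees C, given compound by pin tool, then stimulated with TGF-beta at 500 pg/mL final for 18 h before per-cell GFP fluorescence imaging.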
Hits are given with their value; 0 = inactive; ? = inconclusive; - = no result shown; ! = not confirmed by another sample; [ ] = dose if it differs, or a comment. Shown are actives, neighbours in structure and some others; about 6.3% of the full set was active somewhere. The call rests on the fitted dose curve; in most records, active means well fitted curve in the direction sought with a large enough effect; inconclusive means small, poorly fitted or top-dose-only effect, or another doubt; inactive means no such curve, though single readings can be large; an effect the other way counts as inactive or inconclusive.

SMILES	Gal4-VP16 FLuc	HepG2 tox	RORgamma inh	ATXN viability	ATXN2 expr inh	TGFb SMAD3 inh
CC(CCc1ccccc1)NC(=O)COC(=O)c1ccc([N+](=O)[O-])cc1 (stereo not drawn)	0	0	0	0	0	0
Cc1ccc(Nc2nc(NCCO)c3ccccc3n2)cc1C	0	0	0[1.91 µM]	0	0	14.1µM
N#C/C(=N\Nc1ccc(S(=O)(=O)N2CCCCCC2)cc1)C(N)=S	?	0	11.2µM	0	0	?
CCCCCC(=O)N(O)C1CC(=O)N(c2ccccc2)C1=O (stereo not drawn)	7.08µM	0	15.8µM	0	0	0
COc1ccc(C)cc1Nc1n[n+](-c2ccccc2)c(-c2cc(OC)c(OC)cc2Br)s1	?	0	10µM	22.4µM	?	?
Cc1ccc(C(=O)NC(=S)Nc2ccccc2N2CCCC2)cc1[N+](=O)[O-]	?	0	?	0	0	?
CN(C)/C=C/C(=O)c1cccc(Cl)c1	10µM	0	0	0	0	0
COc1ccc(C(=O)NC(=S)Nc2ccc(CN3CCOCC3)cc2)cc1	?	0	11µM	?	0	0
CCCCN(C)CCn1c(=S)[nH]c2cc(OCC)c(OCC)cc2c1=O	?	0	11µM	0	0	0
COc1cc(NC(=S)NCc2cccs2)cc(OC)c1	11.2µM	0	5.01µM	0	0	?
O=C(CS(=O)(=O)c1cccc2nsnc12)Nc1ccc(F)cc1	-	0	-	0	0	0
CCOc1ccc(C2C3=C(CCCC3=O)Nc3nc(C(F)(F)F)nn32)cc1OC (stereo not drawn)	0	0	0	0	0	0
Cc1cc(-c2n[nH]c(=S)n2/N=C/c2ccccc2[N+](=O)[O-])n[nH]1	?	0	0	0	0	0
CN(C)C(=O)C1C2NC(=S)N(c3cccc(Cl)c3)C1(C)Oc1ccc(Cl)cc12 (stereo not drawn)	?	0	10µM	0	0	0
CN(C)c1nc2cc(Cl)ccc2cc1CN(Cc1ccc2c(c1)OCO2)C(=O)c1ccoc1	-	-	-	0	-	-
COc1cc2c(cc1OC)C(C)N(C(=S)NC(=O)c1ccccc1)CC2 (stereo not drawn)	2.2µM	0	1.3µM	?	0[11.3 µM]	0
Cc1nnsc1NC(=O)OCc1ccc(Cl)cc1Cl	0	0	?	0	0	?
CCCCN1C(=O)CN(C2CCCCCC2)C(=O)C1c1ccc(OCC)c(OC)c1 (stereo not drawn)	-	0	-	-	-	0
COCc1nnc(NC(=O)c2ccc(S(=O)(=O)N(C)c3ccccc3)cc2)o1	2.5µM	0	1.6µM	0	?	0
COc1ccc(OC)c(/C=C/C(=O)c2ccc3c(c2)OCCO3)c1	0	0	10µM	0	-	?
COc1ccc(CNC(=O)C2(C)Cc3c(-c4ccc(N(C)C)cc4)ccnc3O2)cc1OC (stereo not drawn)	-	0	-	?	0	?
O=C(NC(=S)Nc1ccccc1N1CCCC1)c1ccco1	0	0	0	?	0	0
CCc1ccc(S(=O)(=O)NCc2ccc(C(=O)NCCN(Cc3ccccc3)C(C)C)cc2)cc1	-	0	-	?	?	?
COCCn1c(=O)c(-c2cccs2)nc2cnc(N(C)C)nc21	0	-	0	-	-	-
Oc1[nH]c2ccccc2c1N=Nc1ccccn1	-	0	-	0	0	0
SMILES	Gal4-VP16 FLuc	HepG2 tox	RORgamma inh	ATXN viability	ATXN2 expr inh	TGFb SMAD3 inh
CN1CCN(CCCNC(=O)c2ccc(/C=C3\Sc4ccccc4N(Cc4ccc(F)cc4)C3=O)cc2)CC1	0[10 µM]	0	?	?	-	?
Cc1[nH]n(-c2ccccc2)c(=O)c1/C=N/NC(=O)COc1ccccc1[N+](=O)[O-]	0.63µM	0	0.45µM	0	?	0
Cc1nn(-c2ccccc2)c(Cl)c1/C=N/NC(=O)c1ccccc1F	0	0	0	0	0	0
O=C(CCNS(=O)(=O)c1ccc2c(c1)CCN2C(=O)C1CC1)N1CCN(c2cccc(Cl)c2)CC1	-	0	-	0	?	0
Cc1cc(C)nc(NC(=S)Nc2cccc(Cl)c2Cl)c1	1.78µM	0	0.398µM	?	0	?
COCCNC(=O)[C@H](C)/C=C(\c1cccnc1)C(NC(=O)OCc1ccccc1)c1ccc(C(=O)OC)cc1 (stereo partly drawn)	0	-	0	-	-	-
Cc1cc(C)c2nccc(/C=C/c3ccc(N(C)C)cc3)c2c1	-	0	-	-	-	0
COc1cc(NC(=O)Cn2nc(C(F)(F)F)c3c2CCCC3)c(OC)cc1Cl	-	0	-	-	-	?
O=C(CNC(=O)c1ccco1)N/N=C/c1cc(Br)ccc1O	11µM	0	8.9µM	0	?	0
Cc1c(C(=O)N2CCN(C)CC2)sc2ncnc(NCC3(c4ccccc4)CCOCC3)c12	-	-	-	0	-	-
O=C(NCCS(=O)(=O)NC1CCCC1)c1ccc(F)cc1	-	0	-	0	0	0
CCOc1ccc(NC(=S)Nc2ccc(F)cc2)cc1	?	0	12.6µM	0	-	0
COc1cccc([C@@H]2Oc3ccc(Br)cc3C[C@H]2OC(=O)NS(=O)(=O)c2ccc(F)cc2)c1	0	-	0	-	-	-
CCCCC(=O)N(Cc1ccc2c(c1)OCO2)Cc1nc2ccccc2c(=O)[nH]1	0	0	11µM	?	0	0
O=[N+]([O-])c1ccc2[nH]c(O)c(N=NC(=S)NCC3CCCO3)c2c1 (stereo not drawn)	?	0	4µM	?	0	0
C/C(=N\Nc1ccccn1)c1ccc(OC(F)F)cc1	?	0	14.1µM	0	0	0
CCOc1cccc(C(=O)NC(=S)Nc2ccc(Cl)cc2C(=O)O)c1	3.55µM	0	7.08µM	0	0	0
CCOC(=O)c1c(-c2cccs2)csc1NC(=O)CN(CC)CC	0	0	?	-	-	0
COc1ccccc1NS(=O)(=O)c1cccc(C(=O)N/N=C/c2ccc([N+](=O)[O-])o2)c1	-	0	-	?	?	7.1µM
COc1cc2c(NC3CCN(C)CC3)nc(N3CCCN(C)CC3)nc2cc1OCCOCCN(C)C	-	0	-	-	-	0
CC12CC3CC1C(C(=O)O2)C3C(=O)O (stereo not drawn)	-	0	-	0	0	0
O=C(c1ccccc1O)N1N=C(C(F)(F)F)CC1(O)c1ccc([N+](=O)[O-])cc1 (stereo not drawn)	10µM	0	11µM	?	-	?
OC(CNCCc1ccc(C(F)(F)F)cc1)COc1ccc2ccccc2c1 (stereo not drawn)	11µM	0	16µM	-	28µM	?
Nc1ncnc2c1c(I)cn2C1OC(CO)C(O)C1O (stereo not drawn)	3.98µM	-	5.62µM	-	-	-
CC(C)CCNC1=NCCCCC1	0	11µM	0	0	0	?
O=C(C(=NNc1ccccc1)C(=S)Nc1ccccc1)c1ccccc1	-	0	-	0	0	0
